ADAM10 inh = human ADAM10 inhibitors, primary screen, biochemical, QFRET, HTS. Disintegrin and metalloproteinase domain-containing protein 10 (Homo sapiens), O14672. 370,000 tested, 0.62% active. recombinant ADAM10, EDANS/DABCYL FRET peptide cleavage, 3 h. inhibition, % at 7 µM;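 active means inhibition above a per-campaign cutoff equal to the mean of compounds falling between control-based bounds plus 3 SD, cut at about 20% in these data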;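 further: 0% = DMSO wells while the 100% control is not disclosed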
PLC-gamma1 inh = PLC-gamma1 enzyme inhibitors, primary screen, biochemical, fluorescence, purified enzyme; fluorogenic substrate; inhibition, % at 12.2 µM; 370,000 tested, 0.84% active; AID 720700, 2013; in the data active means inhibition above about 9.5%
proKLK7 act = proKLK7 zymogen activators, primary screen, biochemical, fluorescence intensity | purified proKLK7, EDANS-DABCYL substrate fluorescence; 100% is mature enzyme control, 0% vehicle | activation, % at 7 µM | 370,000 tested, 0.9% active;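 active means activation above the mean of all tested compounds plus 3 SD, computed per campaign excluding outliers beyond control limits, cut at about 13% in these data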
Target sequence (P49862 whole entry, looked up): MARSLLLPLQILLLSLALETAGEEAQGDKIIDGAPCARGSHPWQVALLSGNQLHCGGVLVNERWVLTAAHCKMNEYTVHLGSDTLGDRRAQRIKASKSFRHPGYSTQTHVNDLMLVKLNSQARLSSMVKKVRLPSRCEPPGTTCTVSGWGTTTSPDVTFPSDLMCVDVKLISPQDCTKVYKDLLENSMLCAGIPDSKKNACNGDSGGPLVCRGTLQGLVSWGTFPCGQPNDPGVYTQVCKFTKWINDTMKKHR
ADAM17 inh = ADAM17 inhibitors, primary screen, biochemical, QFRET | Disintegrin and metalloproteinase domain-containing protein 17 (Homo sapiens), P78536 | 370,000 tested, 0.83% active | recombinant ADAM17, EDANS/DABCYL FRET peptide cleavage | AID 720648, 2013 | inhibition, % at 6.95 µM;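 active means inhibition above the mean of compounds lying between control limits plus 3 SD, set per campaign, cut at about 8.5% in these data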;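 further: 0% = DMSO-only wells as the low control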
PLCb3 inh = human PLC-beta3 inhibitors, primary screen, biochemical, fluorescence; 370,000 tested, 0.18% active; 1-phosphatidylinositol 4,5-bisphosphate phosphodiesterase beta-3 (Homo sapiens), Q01970; Purified PLC-beta3, fluorogenic substrate; AID 720704, 2013; inhibition, % at 12.2 µM;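 further: 0% = median of compound wells on plate and 100% = full blocker control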
ADAM10 ctr = ADAM10 inhibitors, counter-screen for ADAM17 exosite inhibitor project, biochemical, FRET, human ADAM10; shares compounds with ADAM17 inh; recombinant ADAM10, EDANS/DABCYL FRET peptide cleavage, 3 h; inhibition, % at 6.95 µM; 2,900 tested, 47% active; AID 743256, 2014;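 active means mean inhibition over the triplicate runs exceeds the activity threshold set in the earlier primary screen, cut at about 20% in these data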;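 further: 0% = DMSO wells and 100% = marimastat wells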
ADAM17 confirm = ADAM17 inhibitors, hit retest, confirmation, biochemical, QFRET peptide cleavage. shares compounds with ADAM17 inh. recombinant ADAM17, EDANS/DABCYL QFRET peptide cleavage. inhibition, % at 6.95 µM. 2,900 tested, 65% active. AID 743257, 2014;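 active means mean inhibition across replicates above the hit cutoff set in the primary screen, cut at about 8.5% in these data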;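 further: 0% = DMSO wells and 100% = marimastat wells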
PLCgamma1 ctr = PLC-gamma1 enzyme inhibitors, counter-screen for PLC-beta3 inhibitor project, biochemical, fluorescence; inhibition, % at 12.3 µM; 3,300 tested, 3.1% active; AID 743258, 2014; purified PLC-gamma1, fluorogenic substrate; shares compounds with PLC-gamma1 inh; in the data active means inhibition above about 9.5%
PLCb3 confirm = PLC-beta3 inhibitor confirmation, biochemical, fluorescence, purified enzyme. shares compounds with PLC-gamma1 inh. fluorogenic substrate fluorescence. inhibition, % at 12.3 µM. 3,300 tested, 1% active. AID 743261, 2014
Starred values were filed as active, the others as inactive; x = not tested or not shown. Only some compounds are listed: those with a hit (about 2.9% of all), similar ones and a draw of the others. Unless noted, no stated cut-off is given here; in the data, active means inhibition above about 11%; inactive means the rest.

SMILES	ADAM10 inh	PLC-gamma1 inh	proKLK7 act	ADAM17 inh	PLCb3 inh	ADAM10 ctr	ADAM17 confirm	PLCgamma1 ctr	PLCb3 confirm
Cc1csc(NC(=O)CSc2nnc(-c3ccncc3)n2C)n1	-2.1	1.2	0.4	-1.2	5.2	x	x	x	x
CC(C)(C)c1ccc(S(=O)(=O)NC(=O)C2(C)CCN2C(=O)CC2CCCC2)cc1 (stereo unspecified)	-3.6	-1.4	0.7	-0.3	-4.4	x	x	x	x
Cc1cccc(N(C(=O)CNC(=O)c2cccs2)C(C(=O)NC2CCCC2)c2ccncc2)c1 (stereo unspecified)	-0.3	3.0	-0.1	1.5	-0.8	x	x	x	x
CCOC(=O)[C@H]1[C@H]2COc3ccc(C)cc3[C@@H]2N2C(=O)CN(Cc3ccc(OC)cc3)C(=O)[C@@]12C	-5.0	0.8	0.5	-3.1	-7.3	x	x	x	x
COCC(C)n1c(SCC(=O)NC(=O)NCc2ccccc2)nc2ccccc2c1=O (stereo unspecified)	12.3	10.2*	0.0	10.1*	8.0	14.5	7.1	-0.6	-1.7
Cc1cccc(OCC(=O)N2CCC3(CC2)CC(=O)c2ccccc2O3)c1	-75.4	-14.8	-0.3	-27.7	-20.1	x	x	x	x
O=C1NC[C@H](Cc2ccccc2)N(C[C@H]2CCCN2C[C@H](Cc2ccccc2)N2C[C@H](Cc3ccccc3)N(CC3CCCCC3)C(=O)C2=O)C1=O	14.9	13.8*	-0.1	9.0*	-0.3	20.5*	9.3*	-4.8	-2.8
NC1=NC2(CCC(c3ccccc3)CC2)n2c(nc3ccccc32)N1 (stereo unspecified)	-0.4	17.8*	0.1	9.0*	14.5*	11.6	7.0	3.1	2.5
N#Cc1ccccc1OCC(=O)NCCNC(=O)COc1ccccc1C#N	-3.9	-2.6	-0.5	-1.3	-5.5	x	x	x	x
COc1cccc(-c2ccc(CN3C(C(C)C)C(=O)N(Cc4cn(CCC5OCCO5)nn4)CCS3(=O)=O)cc2)c1OC (stereo unspecified)	8.4	12.3*	0.1	12.9*	9.1	13.9	7.0	-2.5	1.6
O=C(OCC(=O)N(c1ccccc1)C1CCCCC1)c1ccc(CO)cc1	2.6	3.9	0.2	2.8	4.9	x	x	x	x
Clc1ccc2[nH]cc(-c3nnnn3-c3ccccc3)c2c1	15.9	-1.6	-0.7	8.9*	1.6	28.5*	15.9*	x	x
Cc1cccc(N2CCN(C(=O)c3ccc4ncsc4c3)CC2)c1C	8.4	11.9*	-0.4	8.9*	3.3	0.9	0.8	-8.0	-25.9
Cc1cc(C)c(C(=O)OCCNC(=O)c2cccnc2)cc1C	-0.8	-0.8	0.1	-3.1	1.5	x	x	x	x
CCc1ccc(OC)c(S(=O)(=O)Nc2ccc(Cc3ccncc3)cc2)c1	11.6	14.1*	0.3	9.2*	-4.4	11.6	8.6	-1.2	-0.2
Cc1cc(NC(=O)c2ccc(C#N)cc2)on1	-4.7	2.2	0.5	0.7	1.9	x	x	x	x
C=C(C)C(=O)Nc1cccc(C2=NOC3(C2)C[C@H](C(N)=O)N(C(=O)/C=C/C)C3)c1 (stereo partly specified)	6.1	11.5*	-0.5	9.9*	5.5	4.8	3.4	-8.0	-2.8
O=[N+]([O-])c1ccc(C(O)C(CO)NC(=S)Nc2ccccc2)cc1 (stereo unspecified)	12.5	9.8*	0.1	8.8*	-1.1	-6.0	-2.9	-5.6	0.6
CC1CCC(NC(=O)c2cccc(S(=O)(=O)N3CCN(c4ccccc4)CC3)c2)CC1 (stereo unspecified)	-0.6	1.4	0.4	-2.1	-1.8	x	x	x	x
O=C(N/N=C/c1ccc(N2CCCC2)c([N+](=O)[O-])c1)c1cccnc1	17.4	17.7*	-0.2	9.0*	15.5*	20.6*	11.9*	-0.7	6.0
CC1C(=O)N(Cc2cn(CCC3OCCO3)nn2)CCS(=O)(=O)N1Cc1ccc(-c2ccc(Cl)cc2)cc1 (stereo unspecified)	15.2	0.0	1.3	8.6*	3.6	13.1	4.7	x	x
Oc1ccc(C[C@H]2CNCCN2CCC23CC4CC(CC(C4)C2)C3)cc1	14.5	9.8*	0.1	10.7*	11.1*	2.1	2.2	-5.8	-1.5
O=C(Nc1cccc(OC(F)(F)F)c1)C1Cc2c(-c3cccc(F)c3)ccnc2O1 (stereo unspecified)	12.8	12.5*	0.3	11.7*	-12.0	35.3*	19.2*	-5.8	-5.2
O=C(CSc1nnc(Cc2ccccc2)n1-c1cccc(Cl)c1)NNC(=O)Cc1ccccc1	16.5	10.2*	-0.2	15.0*	9.3	10.3	4.8	-9.4	-4.2
CC1CCN(N=Nc2nc3c([nH]2)c(=O)n(C)c(=O)n3C)CC1	12.5	9.9*	0.5	17.0*	8.3	10.2	9.3*	-1.8	3.2
SMILES	ADAM10 inh	PLC-gamma1 inh	proKLK7 act	ADAM17 inh	PLCb3 inh	ADAM10 ctr	ADAM17 confirm	PLCgamma1 ctr	PLCb3 confirm
Cc1cc(C)cc(NC(=O)c2cccn2-c2ncc(C(F)(F)F)cc2Cl)c1	19.2	13.0*	0.5	17.1*	9.2	9.4	5.3	-0.6	1.2
Cc1ccc(C(=O)c2cn[nH]c2-c2ccccc2O)cc1	15.0	14.1*	-0.5	8.8*	4.8	-1.8	-1.0	-6.0	-4.1
CCOC(=O)c1oc2cc(O)cc(C)c2c(=O)c1-c1cscn1	13.4	3.7	0.7	10.2*	12.1*	7.0	4.0	-6.4	-5.4
C[C@]12CC[C@@H]3c4ccc(O)cc4CC[C@H]3[C@@H]1C[C@@H](O)[C@@H]2O[C@@H]1O[C@H](C(=O)O)[C@@H](O)[C@H](O)[C@H]1O	-9.9	-5.5	-0.3	-5.3	-1.2	x	x	x	x
CCN(CC(=O)NCc1cccnc1)S(=O)(=O)c1ccc(OC)cc1	-0.5	-0.6	-0.5	-1.0	-2.5	x	x	x	x
Oc1ccc(-c2csc(Nc3ncccn3)n2)cc1	3.0	-1.2	0.2	-0.6	-4.3	x	x	x	x
Cc1ccc(NS(=O)(=O)c2ccc(NC(=O)CSc3ccc(Cl)cc3)cc2)c(C)c1	17.2	12.8*	0.0	9.0*	7.3	27.8*	10.9*	-5.3	-4.8
CCCCCCSc1ccc([C@H]2N[C@@](CC(C)C)(C(=O)OC)[C@H]3C(=O)N(C)C(=O)[C@@H]23)cc1	13.8	1.6	-0.1	4.5	1.7	x	x	x	x
Cc1c(C(=O)OCC(=O)N2CCC(C)CC2)oc2ccccc12	3.6	2.4	0.4	-3.3	-1.4	x	x	x	x

Screens as filed in PubChem BioAssay.
